Source: PubChem BioAssay
Hits are enriched below; roughly 2.6% of the tested compounds scored in any of these assays.
SIAE primary = human SIAE inhibitors, primary screen, biochemical, fluorescence polarization, FP-Rh probe, 1536-well HTS | AID 1053197, 2014 | inhibition, % at 9.66 µM | SIAE FP-Rh probe binding | Sialate O-acetylesterase (Homo sapiens), Q9HAT2 | actives 0.69% (n = 370,000);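 active = inhibition above a cutoff: mean of compounds within the control limits plus 3 SD of those, cut at about 17% in these data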
Target sequence (Q9HAT2 whole entry, looked up): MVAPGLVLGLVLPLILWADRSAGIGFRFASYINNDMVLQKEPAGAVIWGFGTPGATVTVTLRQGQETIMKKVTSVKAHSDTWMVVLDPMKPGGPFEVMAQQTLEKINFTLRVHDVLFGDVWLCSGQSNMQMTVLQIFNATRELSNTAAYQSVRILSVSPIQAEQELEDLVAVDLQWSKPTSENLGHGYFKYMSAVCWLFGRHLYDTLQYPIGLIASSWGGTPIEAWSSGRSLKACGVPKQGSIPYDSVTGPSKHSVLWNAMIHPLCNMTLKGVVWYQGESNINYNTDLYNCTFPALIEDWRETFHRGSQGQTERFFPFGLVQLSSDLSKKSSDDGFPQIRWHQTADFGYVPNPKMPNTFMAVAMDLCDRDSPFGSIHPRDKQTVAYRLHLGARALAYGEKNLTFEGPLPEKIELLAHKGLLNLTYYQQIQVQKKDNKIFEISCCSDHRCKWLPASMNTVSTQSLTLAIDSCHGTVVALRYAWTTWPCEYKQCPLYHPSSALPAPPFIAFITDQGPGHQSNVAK
TCR-CD3 inh = inhibitors of human TCR-CD3 interaction, primary screen, biochemical, fluorescence, TAMRA-labeled TCR probe. T-cell receptor (TCR). inhibition, % at 9.4 µM. actives 0.37% (n = 360,000). AID 651800, 2012; in the data active = inhibition above about 19%;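 note: recombinant mutant TCR 2C K166C tagged with TAMRA read by polarization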
Fam108B counter = mouse Fam108B serine hydrolase inhibitors, primary screen, counter-screen for RBBP9 inhibitor project, biochemical, fluorescence polarization; recombinant Fam108B, FP-Rh probe fluorescence polarization; inhibition, % at 9.51 µM; actives 0.33% (n = 300,000); AID 1947, 2009;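 active = inhibition above the screen mean inhibition plus 3 SD, computed separately per campaign, cut at about 18% in these data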;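 note: inhibitors lower polarization as less probe binds the enzyme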
PAD4 FP inh = human PAD4 inhibitors, primary screen, biochemical, fluorescence polarization, 1536-well format; actives 0.41% (n = 330,000); inhibition, % at 6.36 µM; recombinant PAD4, RCA probe fluorescence polarization; Protein-arginine deiminase type-4 (Homo sapiens), Q9UM07;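 active = percent inhibition above a cutoff equal to the mean of all tested compounds plus 3 SD, cut at about 15% in these data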
PME-1 primary = PME-1 inhibitors via competitive probe labeling, primary screen, biochemical, fluorescence polarization, FP-Rh probe, HTS | Protein phosphatase methylesterase 1 (Homo sapiens), Q9Y570 | actives 0.53% (n = 320,000) | AID 2130, 2009 | inhibition, % at 5.9 µM | recombinant PME-1;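 active = inhibition above the campaign mean of all compounds plus 3 SD, cut at about 26% in these data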;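 note: competitive labeling of PME-1 active site by serine hydrolase directed probe; inhibitors block probe labeling so polarization falls and inhibition rises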
PRMT1 inh = PRMT1 methyltransferase inhibitors, primary screen, biochemical, fluorescence polarization | inhibition, % at 2.79 µM | actives 1.3% (n = 370,000) | Protein arginine N-methyltransferase 1 (Homo sapiens), Q99873 | recombinant PRMT1, activity-based probe fluorescence polarization;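 active = inhibition above about 21% made by adding two undisclosed values, limit read from the data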
SIAE confirm = human SIAE inhibitors, retest, confirmation, biochemical, fluorescence polarization, FP-Rh probe, triplicate. shares compounds with SIAE primary. SIAE FP-Rh activity-based probe. inhibition, % at 9.66 µM. actives 13% (n = 2,300). AID 1117263, 2014;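 active = mean inhibition of the replicates above the hit cutoff set in the primary screen, cut at about 17% in these data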;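 note: inhibitors lower polarization as more probe stays unbound to SIAE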
Each line names hits and unclear results; the compound was inactive in the other large screens (follow-up assays come after a bar, where shown).

COc1ccc(-c2[nH]c(-c3ccc(SC)cc3)nc2SCC(=O)Nc2nccs2)cc1	SIAE primary 21.5, Fam108B counter 35.5, PME-1 primary 70.2 | SIAE confirm inactive
Cc1cccc(/C(N)=N/OC(=O)Cc2cccc3ccccc23)c1	none
O=C(COc1c(Cl)cc(Cl)cc1Cl)N/N=C/c1ccc[nH]1	none (no result: TCR-CD3 inh, Fam108B counter, PAD4 FP inh, PME-1 primary)
CCOC(=O)N1CCN(C(=O)CSc2ncccn2)CC1	SIAE primary 18.9 | SIAE confirm inactive
S=C(Nc1ccc(Br)cc1)OC1CCC12CCC(c1ccccc1)CC2 (centres undefined)	none (no result: TCR-CD3 inh, Fam108B counter, PAD4 FP inh, PME-1 primary)
COc1ccc(-c2cc(-c3ccccc3)nc(SCC(=O)Nc3nccs3)c2C#N)cc1	none
Nc1nnn(CC(=O)N/N=C/c2cn[nH]c2-c2ccccc2)n1	SIAE primary 21.3 | SIAE confirm inactive
CC(=O)NC(c1ccc(N(C)C)cc1)c1cc(Cl)c2cccnc2c1O (centres undefined)	SIAE primary 23 (no result: Fam108B counter, PAD4 FP inh, PME-1 primary) | SIAE confirm 24
Cc1c(CC(=O)O)c(=O)oc2cc(OCc3nn[nH]n3)ccc12	SIAE primary 18.0 | SIAE confirm inactive
CCN(C(=O)COC(=O)CCC(=O)c1ccc(C)cc1)c1c(N)n(Cc2ccccc2)c(=O)[nH]c1=O	none (no result: Fam108B counter, PAD4 FP inh, PME-1 primary)
COCCNC(=S)N(C)[C@H]1C[C@H]2c3[nH]c4c(-c5cccc(C)c5)cccc4c3CCN2C[C@H]1[C@H](C)O	none (no result: TCR-CD3 inh, Fam108B counter, PAD4 FP inh, PME-1 primary)
CSC(=Nc1ccccc1)C1=C(O)COC1=O	none
CCC(=O)NC(c1ccco1)c1cc(Br)c2cccnc2c1O (centres undefined)	SIAE primary 18.8 (no result: Fam108B counter, PAD4 FP inh, PME-1 primary) | SIAE confirm inactive
O=C(CCCCC(=O)Sc1ccccc1)Sc1ccccc1	SIAE primary 18 (no result: Fam108B counter, PAD4 FP inh, PME-1 primary) | SIAE confirm inactive
CCc1ccccc1NC(=O)C1C2C=CC(O2)C1C(=O)O (centres undefined)	none
Cc1ccc(C)c(NC(=O)c2cc(-c3ccc(Cl)cc3)nc3ccccc23)c1	none (no result: TCR-CD3 inh, Fam108B counter, PAD4 FP inh, PME-1 primary)
COC(=O)[C@]12CCCCC=C1N(Cc1ccc(OC)cc1)C(=O)[C@@H]2CC(=O)NCc1cccs1	none (no result: TCR-CD3 inh, Fam108B counter, PAD4 FP inh, PME-1 primary)
CCCC(=O)NC(c1ccc(OC)c(OC)c1)c1cc(Cl)c2cccnc2c1O (centres undefined)	SIAE primary 20 | SIAE confirm inactive
Cc1cc(Nc2ccccc2C(=O)O)nc2nc3ccccc3c(=O)n12	SIAE primary 23 | SIAE confirm inactive
CCNC(=O)NC(=O)C(C)Sc1nnc(COc2ccccc2Cl)o1 (centres undefined)	SIAE primary 29 | SIAE confirm inactive
COc1ccc(N2C(=O)CSC2c2cccc(OC)c2OC)cc1 (centres undefined)	SIAE primary 23.3 | SIAE confirm inactive
CC(=O)c1ccc(OC(=O)CCN2c3ccccc3Sc3ccccc32)cc1	SIAE primary 19 | SIAE confirm inactive
CC1CCN(c2ccc(S(=O)(=O)N3CCC(C)CC3)cc2N)CC1	none
CCN(c1nc(C)cc(OC)n1)S(=O)(=O)c1ccccc1	SIAE primary 18 | SIAE confirm inactive
c1nc(NCC2CCCOC2)c2cc(-c3ccc4c(c3)OCO4)ccc2n1 (centres undefined)	none (no result: TCR-CD3 inh, Fam108B counter, PAD4 FP inh, PME-1 primary)
O=C(O)c1ccc(-n2nc(-c3ccccc3O)nc2-c2ccccc2O)cc1	none (no result: TCR-CD3 inh, Fam108B counter, PAD4 FP inh, PME-1 primary)
Cc1ccc(NC(=O)CCC(=O)c2ccccc2)cc1	none (no result: Fam108B counter, PAD4 FP inh, PME-1 primary)
COc1ccc(-c2nc(SCC(=O)NC3CCCC3)c(-c3ccc(OC)cc3)[nH]2)cc1	SIAE primary 17.9 | SIAE confirm inactive
COc1cc2c(cc1OC)C(CSc1ccccc1C(=O)O)=NC(C)(C)C2	none
